Source: PubChem BioAssay AID1159580 (chemical genetic matrix, 2015)
Out of some 5,500 compounds screened, about 2,000 (36%) were called active. Another 18% or so got no clear call; they are omitted. No stated cut-off is given here; in the data, active means normalized growth mostly below about 0.91 (no sharp cut-off); inconclusive means no clear call, values can overlap the other calls; inactive means mostly above about 0.92. Some of the results follow.

Experiment: chemical genetic growth profiling, strain panel (AID 1159580);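 further: tested at 20 µM; growth read once vehicle control cultures reached saturation at 30 °C; 1 = growth at the plate median or of vehicle wells; lower values mean less growth of the strain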
Conditions: growth OD

Measured: normalized growth

COc1cc2c(cc1OC)CC(=O)OC2
active: S. cerevisiae deletion strains, locus YLR039C, strain RIC1, active compounds read low 1.23 [resistant]
inactive: S. cerevisiae deletion strains, locus YAL013W, strain DEP1, active compounds read low 0.985 | S. cerevisiae deletion strains, locus YBR229C, strain ROT2, active compounds read low 0.984 | S. cerevisiae deletion strains, locus YCL061C, strain MRC1, active compounds read low 1 | S. cerevisiae deletion strains, locus YDL101C, strain DUN1, active compounds read low 0.984 | S. cerevisiae deletion strains, locus YDR150W, strain NUM1, active compounds read low 0.966 | S. cerevisiae deletion strains, locus YEL061C, strain CIN8, active compounds read low 1 | S. cerevisiae deletion strains, locus YGR078C, strain PAC10, active compounds read low 1.01 | S. cerevisiae deletion strains, locus YHR030C, strain SLT2, active compounds read low 1.06 | S. cerevisiae deletion strains, locus YHR087W, strain rtc3, active compounds read low 0.997 | S. cerevisiae deletion strains, locus YJR043C, strain POL32, active compounds read low 0.993 | S. cerevisiae deletion strains, locus YJR075W, strain HOC1, active compounds read low 0.995 | S. cerevisiae deletion strains, locus YKL190W, strain CNB1, active compounds read low 1 | S. cerevisiae deletion strains, locus YLR058C, strain SHM2 (second series), active compounds read low 0.994 | S. cerevisiae deletion strains, locus YLR085C, strain ARP6, active compounds read low 1.03 | S. cerevisiae deletion strains, locus YLR262C, strain YPT6, active compounds read low 1.16 | S. cerevisiae deletion strains, locus YML094W, strain GIM5, active compounds read low 0.999 | S. cerevisiae deletion strains, locus YMR219W, strain ESC1, active compounds read low 0.971 | S. cerevisiae deletion strains, locus YMR263W, strain SAP30, active compounds read low 0.994 | S. cerevisiae deletion strains, locus YNL128W, strain TEP1, active compounds read low 1 | S. cerevisiae deletion strains, locus YNL153C, strain GIM3, active compounds read low 1.03 | S. cerevisiae deletion strains, locus YNL298W, strain CLA4 (second series), active compounds read low 1.04 | S. cerevisiae deletion strains, locus YNL322C, strain KRE1, active compounds read low 0.979 | S. cerevisiae deletion strains, locus YNR030W, strain Alg12, active compounds read low 1.02 | S. cerevisiae deletion strains, locus YPL055C, strain LGE1, active compounds read low 0.935 | S. cerevisiae deletion strains, locus YPL241C, strain CIN2, active compounds read low 1 | S. cerevisiae deletion strains, locus YPR135W, strain CTF4, active compounds read low 1.04 | S. cerevisiae strains, strain wild type, active compounds read low 1.01
